Screening results from PubChem.
T cruzi growth-1 = T. cruzi proliferation inhibition; T. cruzi beta-gal in NIH3T3, GalScreen luminescence, 90 h; inhibition, % at 8.34 µM; 5.9% of 77,000 active; AID 624255;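 active = mean inhibition above about 93%, with at least 55% of replicates each passing it, limit read from the data, passing the limit was not always enough; inconclusive = only one of those two conditions holds; inactive = neither condition holds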
C diff HTS = inhibitors of Clostridium difficile growth; Clostridium difficile clinical isolate growth, OD600, 24 h; active compounds read low; growth activity, negative = inhibition, % at 16 µg/mL (by protocol); 0.25% of 86,000 active; AID 1259249;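 active = mean growth activity at or below -80% and every replicate also at or below -80%; inconclusive = mean at or below -80% but some replicate above -80%; inactive = mean growth activity above -80%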
Pf Dd2 growth = P. falciparum Dd2 growth inhibition | 2.3% of 94,000 active | AID 1159554 | SYBR Green, 72 h; active compounds read low | activity change, % at 10 µM; in the data active = activity change below about -80%; inconclusive = no clear call, values can overlap the other calls
T cruzi growth-2 = inhibitors of T. cruzi proliferation; T. cruzi beta-gal in NIH3T3, GalScreen luminescence, 90 h; inhibition, % at 8.35 µM; 72% of 5,600 active; shares compounds with T cruzi growth-1;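 active = mean replicate inhibition above about 95% and at least 55% of replicates individually reaching it, limit read from the data; inconclusive = only one of the two criteria is met; inactive = neither criterion is met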
T cruzi growth-3 = Trypanosoma cruzi proliferation inhibition. shares compounds with T cruzi growth-1. T. cruzi beta-gal in NIH3T3, GalScreen luminescence, 90 h. inhibition, % at 2.09 µM. 21% of 5,600 active. AID 651740;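 active = mean inhibition above about 95%, with at least 55% of replicates also reaching it, limit read from the data; inconclusive = meets just one of the two conditions; inactive = meets neither condition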
3T3 cytotox = NIH/3T3 (mouse) viability loss; NIH/3T3 viability, CellTiter-Glo ATP luminescence, 90 h; AID 651742; cytotoxicity (signal decrease), % at 8.35 µM; shares compounds with T cruzi growth-1; 14% of 5,600 active;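 active = mean signal decrease across replicates above about 35% based on untreated-well scatter, with enough replicates individually passing, limit read from the data; inconclusive = no rule stated though some were filed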
NIH3T3 tox 2 = cytotoxicity in mouse NIH/3T3 fibroblasts; shares compounds with T cruzi growth-1; NIH/3T3 viability, CellTiter-Glo ATP luminescence, 90 h; inhibition, % at 24.9 µM; 56% of 5,600 active; AID 651744;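 active = mean loss of cell viability signal at or above a set limit, and enough replicates individually reaching it; inconclusive = meets only the mean limit or only the replicate share; inactive = meets neither condition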
Of the large screens only hits and unclear results are named; the others gave an inactive call (follow-up assays come after a bar, where shown). Compounds with a hit are over-represented: about 6.7% of the library has one in this group of screens.

CCCC#Cc1ccc2c(c1)O[C@@H](CN(C)Cc1ccccn1)[C@@H](C)CN([C@H](C)CO)S2(=O)=O	T cruzi growth-1 inconclusive (no result: Pf Dd2 growth) | T cruzi growth-2 96.4 | T cruzi growth-3 inactive | 3T3 cytotox inconclusive | NIH3T3 tox 2 inactive
O=C(C[C@@H]1CC[C@H]2[C@@H](COC[C@H](O)CN2Cc2cccc(C(F)(F)F)c2)O1)NCc1ccc(Cl)cc1	T cruzi growth-1 125 | T cruzi growth-2 110 | T cruzi growth-3 inactive | 3T3 cytotox inactive | NIH3T3 tox 2 28
C[C@@H]1CN([C@H](C)CO)C(=O)c2cc(NC(=O)Nc3ccc(C(F)(F)F)cc3)ccc2O[C@@H](C)CCCCO[C@@H]1CN(C)C(=O)c1ccccc1	none
Cc1ccccc1S(=O)(=O)N(C)C[C@@H]1OCc2cnnn2CCCC(=O)N([C@H](C)CO)C[C@H]1C	none
C[C@H](CO)N1C[C@H](C)[C@@H](CN(C)S(C)(=O)=O)Oc2cc(C3=CCCC3)ccc2S1(=O)=O	none (no result: C diff HTS)
O=C(C[C@@H]1C[C@@H]2c3cc(NC(=O)Nc4ccccc4F)ccc3O[C@@H]2[C@H](CO)O1)NCC(F)(F)F	none
OC[C@H]1[C@H](c2ccc(C#Cc3ccccc3F)cc2)[C@@H]2CN(CC3CCOCC3)CCCCN12	T cruzi growth-1 inconclusive | T cruzi growth-2 106 | T cruzi growth-3 inactive | 3T3 cytotox 41 | NIH3T3 tox 2 106
C[C@@H]1CCCCO[C@H](CN(C)S(=O)(=O)c2ccc(Cl)cc2)[C@@H](C)CN([C@H](C)CO)C(=O)c2cc(NC(=O)Nc3ccc(F)cc3)ccc2O1	none
C[C@@H]1CN([C@H](C)CO)S(=O)(=O)c2ccc(C#CC3CC3)cc2O[C@H]1CN(C)Cc1ccccn1	T cruzi growth-1 110 | T cruzi growth-2 inactive | T cruzi growth-3 inactive | 3T3 cytotox 102 | NIH3T3 tox 2 76
CC(C)NC(=O)N(C)C[C@H]1OCCCC[C@@H](C)Oc2ccc(NC(=O)c3ccccc3)cc2C(=O)N([C@@H](C)CO)C[C@@H]1C	none
CC(C)NC(=O)Nc1cccc2c1O[C@H](CN(C)Cc1ccc(Oc3ccccc3)cc1)[C@@H](C)CN([C@@H](C)CO)C2=O	T cruzi growth-1 inconclusive | T cruzi growth-2 100 | T cruzi growth-3 inactive | 3T3 cytotox inactive | NIH3T3 tox 2 104
COCC(=O)N1CCC2(CC1)CN(Cc1ccc3c(c1)OCO3)[C@@H](CO)c1c2c2ccc(OC)cc2n1C	none (no result: T cruzi growth-1)
C[C@H]1CCCCO[C@@H](CN(C)Cc2ccccc2)[C@@H](C)CN([C@@H](C)CO)C(=O)c2cc(NC(=O)Nc3cccc4ccccc34)ccc2O1	T cruzi growth-1 109.3 | T cruzi growth-2 inconclusive | T cruzi growth-3 100.2 | 3T3 cytotox inactive | NIH3T3 tox 2 38.2
COC(=O)C[C@H]1CC[C@@H]2[C@H](COc3ccc(NC(=O)Nc4ccc(C)cc4)cc3C(=O)N2C)O1	none
C[C@@H]1CN([C@@H](C)CO)S(=O)(=O)c2ccc(-c3cncnc3)cc2O[C@H]1CN(C)Cc1ccncc1	none
COc1ccccc1S(=O)(=O)N(C)C[C@H]1Oc2cc(/C=C/c3ccccc3)ccc2S(=O)(=O)N([C@@H](C)CO)C[C@@H]1C	T cruzi growth-1 128.0 | T cruzi growth-2 100.2 | T cruzi growth-3 101.0 | 3T3 cytotox inconclusive | NIH3T3 tox 2 38.9
COc1ccc(-c2ccc(C3[C@@H]4CN(Cc5ccccn5)C[C@H]3N4)cc2)cc1 (stereo partly drawn)	none (no result: T cruzi growth-1)
C[C@@H]1CCCCO[C@H](CN(C)CC2CCCCC2)[C@H](C)CN([C@H](C)CO)C(=O)c2cc(NC(=O)Nc3ccc(C(F)(F)F)cc3)ccc2O1	T cruzi growth-1 inconclusive, C diff HTS -103 | T cruzi growth-2 inactive | T cruzi growth-3 inactive | 3T3 cytotox inactive | NIH3T3 tox 2 inactive
C[C@H](CO)N1C[C@H](C)[C@H](CN(C)CC2CC2)OCCCC[C@H](C)Oc2ccc(NC(=O)Nc3ccc(C(F)(F)F)cc3)cc2C1=O	none (no result: T cruzi growth-1)
Cc1ccc(S(=O)(=O)N(C)C[C@@H]2OCCCC[C@H](C)Oc3ccc(N(C)C)cc3C(=O)N([C@@H](C)CO)C[C@@H]2C)cc1	none
C[C@@H]1CN([C@@H](C)CO)C(=O)c2ccccc2-c2ccccc2CO[C@@H]1CN(C)Cc1ccncc1	T cruzi growth-1 inconclusive | T cruzi growth-2 inactive | T cruzi growth-3 inactive | 3T3 cytotox inactive | NIH3T3 tox 2 inconclusive
CCc1csc(N2[C@H](C#N)[C@@H](c3ccc(-c4ccc(F)cc4)cc3)[C@H]2CO)n1	T cruzi growth-1 106 | T cruzi growth-2 106 | T cruzi growth-3 99 | 3T3 cytotox inactive | NIH3T3 tox 2 inconclusive
C[C@@H]1CCCCO[C@@H](CN(C)C(=O)Nc2ccc(F)cc2)[C@@H](C)CN([C@@H](C)CO)C(=O)c2cc(NC(=O)Cc3ccccc3)ccc2O1	none (no result: T cruzi growth-1)
Cc1noc(C)c1NC(=O)N(C)C[C@H]1OCCCC[C@H](C)Oc2ccc(NC(=O)NC(C)C)cc2C(=O)N([C@@H](C)CO)C[C@H]1C	none (no result: T cruzi growth-1)
C[C@@H]1CCCCO[C@H](CN(C)C(=O)C2CCCCC2)[C@H](C)CN([C@@H](C)CO)C(=O)c2cc(NS(=O)(=O)c3ccc(Cl)cc3)ccc2O1	T cruzi growth-1 inconclusive | T cruzi growth-2 inconclusive | T cruzi growth-3 inactive | 3T3 cytotox inactive | NIH3T3 tox 2 95
CO[C@H]1CN(C)C(=O)c2cc(NC(=O)C3CCCC3)ccc2OC[C@H](C)N(C(=O)CC2CC2)C[C@@H]1C	none (no result: C diff HTS)
C[C@H](CO)N1C[C@H](C)[C@@H](CN(C)Cc2cccc(F)c2)OCc2ccccc2-c2ccccc2C1=O	none
C[C@H](CO)N1C[C@H](C)[C@@H](CN(C)C(=O)Cc2ccncc2)Oc2cc(C#CC3CC3)ccc2S1(=O)=O	T cruzi growth-1 97.5 | T cruzi growth-2 101.9 | T cruzi growth-3 inactive | 3T3 cytotox inactive | NIH3T3 tox 2 inactive
COc1ccc(S(=O)(=O)N(C)C[C@H]2OCCCC[C@H](C)Oc3ccc(NS(=O)(=O)c4ccccc4)cc3C(=O)N([C@H](C)CO)C[C@H]2C)cc1	none (no result: Pf Dd2 growth)
C[C@H](CO)N1C[C@H](C)[C@@H](CN(C)CC2CCCCC2)Oc2ccc(NS(=O)(=O)c3ccc(Cl)cc3)cc2CC1=O	none
O=C(C[C@@H]1CC[C@@H](NS(=O)(=O)c2ccccc2)[C@H](CO)O1)NCc1ccncn1	none
O=C(C[C@@H]1C[C@H]2c3cc(NC(=O)C4CCC4)ccc3O[C@H]2[C@H](CO)O1)NCc1ccc(-c2ccccc2)cc1	none
OC[C@@H]1[C@@H](c2ccc(C#Cc3ccccc3F)cc2)[C@@H]2CN(CC3CCOCC3)CCCCN12	none
C[C@@H]1CN([C@H](C)CO)S(=O)(=O)c2ccc(-c3cncnc3)cc2O[C@H]1CN(C)Cc1ccccc1	T cruzi growth-1 inconclusive | T cruzi growth-2 inactive | T cruzi growth-3 inactive | 3T3 cytotox 52 | NIH3T3 tox 2 68
O=C(C[C@@H]1CC[C@@H]2[C@H](COC[C@@H](O)CN2S(=O)(=O)c2cccc(Cl)c2)O1)Nc1ccccc1	none
C[C@@H]1CCCCO[C@H](CN(C)Cc2ccc3c(c2)OCO3)[C@H](C)CN([C@H](C)CO)C(=O)c2cc(NS(=O)(=O)c3ccc(F)cc3)ccc2O1	none (no result: C diff HTS)
C=CC[C@]1(C(=O)NCc2ccccc2)COC(c2ccc(OCCCO)cc2)=N1	none (no result: T cruzi growth-1, Pf Dd2 growth)
